According to ChEMBL document CHEMBL3988442, “University of Dundee, Small-Polar-MMV Screening Library” (2021):
In all, about 66,000 compounds went through this assay and about 960 (1.5%) showed an effect of 50% or more. The entries come from a sample that favours strong results as a whole.

Tested on: Trypanosoma brucei
Assay: Trypanosoma brucei 72 hour study
Type: functional, organism-based
Design: scale not given: in the data most compounds retested in dose-response had high values

Cn1ccc(CNC(=O)Nc2ccc(S(=O)(=O)C(F)F)cc2)c1
Percent Effect (30 µM, 30.03 µM): -7.299%

COc1ccc(CNC(=O)Nc2ccc(S(=O)(=O)C(F)F)cc2)cc1
Percent Effect (30 µM, 30.03 µM): -8.777%

CN(C)c1ccc(CNC(=O)Nc2ccc(S(=O)(=O)C(F)F)cc2)cc1
Percent Effect (30 µM, 30.03 µM): 71.22%

COCCNC(=O)CN1CCN(c2nc(C)cs2)CC1
Percent Effect (10 µM): -57.99%

CC(C)C(=O)Nc1ccc(Oc2ccc3c(c2)OCO3)nc1
Percent Effect (30 µM, 30.03 µM): -14.33%

CCC(=O)NCCCn1c(-c2cccnc2C)cc2cccnc21.Cl
Percent Effect (30.3 µM, […]): -13.2%

CCN(Cc1cccs1)C(=O)c1ccc(=O)n(C)c1
Percent Effect (30.3 µM, […]): -2.313%

CN(Cc1cccs1)C(=O)c1ccc(=O)n(C)c1
Percent Effect (30.3 µM, […]): 98.98%

COCCN(Cc1cccs1)C(=O)c1ccc(=O)n(C)c1
Percent Effect (30.3 µM, […]): -3.424%

COc1ccc(NC(=O)Cn2nc(C)c(C)cc2=O)cc1OC
Percent Effect (30.3 µM, […]): -10.01%

COc1ccc(NC(=O)Cn2nc(C)c(C)cc2=O)cc1
Percent Effect (30 µM, 30.03 µM): -33.88%

CC(=O)c1c(C)nn(CC(=O)Nc2ccc(F)cc2)c1C
Percent Effect (30.3 µM, […]): -35.96%

Cc1cc(=O)n(CC(=O)Nc2ccc(Cl)cc2)nc1C
Percent Effect (30 µM, 30.03 µM): -26.52%

COc1ccc(NC(=O)Cn2nc(C)c(C(C)=O)c2C)cc1
Percent Effect (30.3 µM, […]): 101.9%

CC(=O)c1c(C)nn(CC(=O)Nc2ccc(Br)cc2)c1C
Percent Effect (30.3 µM, […]): 101.3%

Cc1ccc(Nc2nccc(C3CCN(CC(N)=O)C3)n2)nc1 (centres undefined)
Percent Effect (30.3 µM, […]): -50.23%

O=C(O)C(F)(F)F.O=C(c1ccccc1)N1CCC[C@]2(C[C@@H](OCc3ccccn3)CO2)C1
Percent Effect (30.3 µM, […]): -136.6%

O=C(C1CC1)N1CCCC1c1nnc2n1CCCCC2 (centres undefined)
Percent Effect (30 µM, 30.03 µM): -31.5%

CN(C)C(=O)CN1CCn2cc(Cn3cccn3)nc2C1.O=C(O)C(F)(F)F.O=C(O)C(F)(F)F
Percent Effect (30 µM, 30.03 µM): -43.32%

CCNc1cc2c(nn1)CCN(C(=O)c1cc3cccc(C)c3o1)C2
Percent Effect (10 µM): -32.26% | Percent Effect (30.3 µM, […]): 29.79%

CC(C)CN1Cc2nc(N3CCCC(C)C3)ncc2C1=O (centres undefined)
Percent Effect (30 µM, 30.03 µM): -5.722%

Cl.Cl.O=C(CN1CCN(CC(O)C2CC2)CC1)NCc1ccccc1Cl (centres undefined)
Percent Effect (30.3 µM, […]): -15.94%

COc1ccc(C(=O)NCCCOC(C)c2ccccc2)c(OC)c1 (centres undefined)
Percent Effect (30.3 µM, […]): 17.87%

OC(CNc1nc(C2CCCC2)nc2c1CCNCC2)C(F)(F)F (centres undefined)
Percent Effect (30 µM, 30.03 µM): 99.48%

OC(CNc1ncnc2c1CCNCC2)C(F)(F)F (centres undefined)
Percent Effect (30 µM, 30.03 µM): -18.54%

Cc1nc2c(c(NCC(O)C(F)(F)F)n1)CCNCC2 (centres undefined)
Percent Effect (30 µM, 30.03 µM): -77.95%

N#Cc1cccc(CN2CCC3(CC2)CC(c2ccncc2)C(=O)N3)c1.O=C(O)C(F)(F)F.O=C(O)C(F)(F)F (centres undefined)
Percent Effect (30 µM, 30.03 µM): 43.46%

CCOc1ncccc1NC(=O)c1cc(C)sc1C
Percent Effect (30 µM, 30.03 µM): -36.47%

CCOc1ncccc1NC(=O)c1ccc(C)s1
Percent Effect (30 µM, 30.03 µM): -25.8%

CCOc1ncccc1NC(=O)c1cc(C)c(C)s1
Percent Effect (30 µM, 30.03 µM): 63.47%

CC(=O)N1CCCCC12CCCN(Cc1ccco1)C2.O=C(O)C(F)(F)F (centres undefined)
Percent Effect (30.3 µM, […]): 5.13%

CC1=C(C#N)C(=O)NC(=O)/C1=C\c1c(C)nn(-c2ccccc2)c1O
Percent Effect (30.3 µM, […]): 8.75%

Cc1nc(N(C)C2CCCCC2)ncc1C(C)NC(=O)c1cccnc1 (centres undefined)
Percent Effect (30.3 µM, […]): -134.2%

FC(F)(F)Oc1ccc(-c2c[nH]c([C@@H]3COCCN3)n2)cc1
Percent Effect (30 µM, 30.03 µM): 62.77%

COc1ccc2c(c1)nc1n2[C@@H](CNC(=O)c2ccccn2)COC1
Percent Effect (30 µM, 30.03 µM): -12.62%

COc1ccc(C2Nc3cc(Cl)ccc3C3=NCCN32)cc1CO (centres undefined)
Percent Effect (30.3 µM, […]): 83.77%

CC1(C)CN(C(CNC2=NCCN2)c2ccc(Cl)cc2)CCO1.I (centres undefined)
Percent Effect (30 µM, 30.03 µM): 11.29%

COC1COC2(CCN(Cc3ccccc3C)CC2)C1.O=C(O)C(F)(F)F (centres undefined)
Percent Effect (30 µM, 30.03 µM): -3.278%

Cc1sc2c(C3CCCNC3)nc(Nc3cccc(F)c3)n2c1C.Cl (centres undefined)
Percent Effect (30.3 µM, […]): 100.1%

Cn1cc(CN2CCOC3(CCCN(c4cccc(F)c4)C3)C2)cn1.O=C(O)C(F)(F)F.O=C(O)C(F)(F)F (centres undefined)
Percent Effect (30.3 µM, […]): -12.05%

Cc1occc1C(=O)NCC(=O)N(C)CCCOc1ccc(F)cc1
Percent Effect (30 µM, 30.03 µM): 95.62%

COc1cccc([C@@H]2N[C@H](c3nccs3)Cc3ccsc32)c1OC
Percent Effect (30.3 µM, […]): 100.1%

Cc1cccc(CN2CCc3cc(C(=O)O)c(N(C)C)nc3CC2)n1.O=C(O)C(F)(F)F.O=C(O)C(F)(F)F
Percent Effect (30.3 µM, […]): -4.937%

NC1(C(=O)NCC2CCCN(Cc3ccccc3F)C2)CCCC1 (centres undefined)
Percent Effect (30 µM, 30.03 µM): -11%

c1cc(-c2n[nH]c(CNc3nnc(C4CC4)o3)n2)ccn1
Percent Effect (30.3 µM, […]): 0.7676%

c1ncn(CC2CCCN(Cc3noc(C4CC4)n3)C2)n1 (centres undefined)
Percent Effect (30.3 µM, […]): -10.36%

Cc1cccc(CNC(=O)CNc2cc(CO)ccc2Cl)c1
Percent Effect (30 µM, 30.03 µM): 50.69%

Cc1ccccc1C(=O)N1CCOCC1CN(C)C.O=CO (centres undefined)
Percent Effect (30.3 µM, […]): 13.8%

O=C(c1ccc(F)cc1)N1C[C@@H]2CN(c3ncccn3)C[C@@H]2C1
Percent Effect (30.3 µM, […]): -32.62%

c1ccc2c(c1)CCN(c1nc(-c3ccncc3)nc3c1CCNC3)C2
Percent Effect (30 µM, 30.03 µM): -16.52%

O=C1N[C@H]2OCCC[C@H]2[C@H](c2ccccc2)N1
Percent Effect (30 µM, 30.03 µM): -11.46%

CN1CCC(N2Cc3nc(N)ncc3C2=O)CC1
Percent Effect (30.3 µM, […]): -14.03%

CNc1cc(C)nc(N2C[C@@H](C(=O)O)[C@H](C3CC3)C2)n1
Percent Effect (30 µM, 30.03 µM): -4.016%

Nc1ncc(-c2ccc(F)cc2)c(C2CCCNC2)n1 (centres undefined)
Percent Effect (30.3 µM, […]): 1.475%

OC1(c2ccccc2F)CCN(Cc2ccccc2N2CCCC2)CC1
Percent Effect (30.3 µM, […]): 56.26%

O=C(Cn1ccc2ccccc21)Nc1cc(N2CCOCC2)ncn1
Percent Effect (30.3 µM, […]): -10.05%

CC(C)CC1CC(=O)Nc2c1cnn2Cc1ccco1 (centres undefined)
Percent Effect (30 µM, 30.03 µM): -10.02%

CCNC(=O)CCc1c(C)nc2cc(O)nn2c1C
Percent Effect (30 µM, 30.03 µM): 30.72%

Cc1n[nH]cc1CNC1(c2ccc(F)cc2)CCCC1
Percent Effect (30.3 µM, […]): -110.9%

COCCn1c2c(ccc1=O)CC(NS(C)(=O)=O)CC2 (centres undefined)
Percent Effect (30 µM, 30.03 µM): -56.59%

Cc1nc(C2(O)CCCNCC2)sc1CCOc1ccc(F)cc1.Cl (centres undefined)
Percent Effect (30.3 µM, […]): 73.77%

CC(C)CC(=O)N1CC(=O)c2sc(Nc3ccc(F)cc3)nc2C1
Percent Effect (30.3 µM, […]): -26.14%

CCN1CC[C@@]2(C(=O)Nc3ccccc3)CCN(S(C)(=O)=O)CC[C@@H]12.O=C(O)C(F)(F)F
Percent Effect (30 µM, 30.03 µM): -16.54%

Cc1ncoc1C(=O)N1CCn2c(COCC3CC3)cnc2C1C (centres undefined)
Percent Effect (30.3 µM, […]): 10.54%

I.c1ccc(OCCNC2=NCCCN2)cc1
Percent Effect (30 µM, 30.03 µM): -0.004482%

CNC(=O)[C@@H]1C[C@H]2CN(Cc3ccc(C)s3)C[C@H]2N1C(C)=O.O=C(O)C(F)(F)F.O=C(O)C(F)(F)F
Percent Effect (30.3 µM, […]): -19.68%

Cc1cc(C)c(CNC(=O)NCc2ccc(F)c(C)c2)c(=O)[nH]1
Percent Effect (30.3 µM, […]): -14.44%

COc1cccc(-c2noc(-c3ccc(NCC(C)C)nc3)n2)c1OC
Percent Effect (30 µM, 30.03 µM): 3.504%

CN1CCN(S(=O)(=O)c2cccnc2)c2cnccc21
Percent Effect (30.3 µM, […]): -3.164%

CN(C)c1ccc(CNC2=NCCCN2)cc1.I
Percent Effect (30.3 µM, […]): 99.22%

Clc1ccc(C2NCCc3cc4c(cc32)OCCO4)cc1 (centres undefined)
Percent Effect (30.3 µM, […]): -20.9%

O=C(c1cc2cc(I)ccc2[nH]1)N1CCC(Nc2cccnn2)CC1
Percent Effect (30.3 µM, […]): 85.16%

Cc1cc(NC(=O)Nc2ccc3c(ccn3CCN(C)C)c2)n(C)n1
Percent Effect (30.3 µM, […]): 55.17%

Cc1ccc(-c2cc(C3CCNCC3)nc(C)n2)cc1.Cl
Percent Effect (30.3 µM, […]): 86.87%

CCO[C@H]1CO[C@@]2(CCCN(S(=O)(=O)c3cccnc3)C2)C1.O=C(O)C(F)(F)F
Percent Effect (30 µM, 30.03 µM): 23.98%

CN1CCC(c2n[nH]cc2-c2ccnc(N)c2)C1 (centres undefined)
Percent Effect (30.3 µM, […]): -5.978%

Cc1nc(O)cc(C2CCN(Cc3ccc(F)c(F)c3)C2)n1.O=C(O)CC(O)(CC(=O)O)C(=O)O (centres undefined)
Percent Effect (30.3 µM, […]): 13.84%

CC1(C)CC(N(Cc2ccccc2)Cc2cccnc2)CC(C)(C)N1.O=C(O)CC(O)(CC(=O)O)C(=O)O
Percent Effect (30.3 µM, […]): 27.73%

CNC(=O)CN1CCOCC2(C1)CN(C(=O)C(C)C)CCO2.O=C(O)C(F)(F)F (centres undefined)
Percent Effect (30 µM, 30.03 µM): -6.033%

CN1C(=O)CC[C@]12CC[C@@H](NCc1ccsc1)CC2.O=C(O)C(F)(F)F
Percent Effect (30.3 µM, […]): 8.729%

Cc1ccc(CN2C[C@@H]3COC[C@@H](CC(=O)N4CCOCC4)[C@@H]3C2)s1.O=C(O)C(F)(F)F
Percent Effect (30 µM, 30.03 µM): -11.98%

CC1(C)CNC(=O)c2nc(-c3ccccc3)[nH]c2C1
Percent Effect (30 µM, 30.03 µM): -21.93%

CN(Cc1cccnc1)C1COC2(CCN(Cc3nccs3)CC2)C1.O=C(O)C(F)(F)F.O=C(O)C(F)(F)F.O=C(O)C(F)(F)F (centres undefined)
Percent Effect (30.3 µM, […]): -7.601%

COc1cc(N2CCC3(CCN(Cc4cccnc4)C3=O)C2)ncn1 (centres undefined)
Percent Effect (30.3 µM, […]): -84.3%

CC(=O)NC1CCN(c2ccnc(C3CCNCC3)c2)CC1.O=C(O)C(F)(F)F
Percent Effect (30.3 µM, […]): -10.98%

O=C(NCc1cccs1)[C@H]1CO[C@H]2CCN(C3CCCC3)C[C@H]2C1.O=C(O)C(F)(F)F
Percent Effect (30.3 µM, […]): -53.03%

Cc1nc(CNC(=O)Nc2ccc3c(ccn3CCN(C)C)c2)no1
Percent Effect (30.3 µM, […]): -6.711%

Cc1nc(CN2CCCC(C)(CO)C2)no1 (centres undefined)
Percent Effect (30 µM, 30.03 µM): -41.91%

O=C(Nc1cccc(CN2CCOC2=O)c1)N1CCCCCC1
Percent Effect (30 µM, 30.03 µM): -56.22%

Cc1nn(C)c(C)c1-c1cc(-c2cnn(C)c2C2CC2)c(C#N)c(N)n1
Percent Effect (30.3 µM, […]): 20.75%

O=C(O)C(F)(F)F.O=C([C@@H]1C[C@@H]2CCN(C3CCOCC3)C[C@@H]2O1)N1CCCC1
Percent Effect (30.3 µM, […]): -37.65%

O=C(NCC1CC1)[C@@H]1CC[C@@H]2[C@@H](CCN2Cc2ccco2)O1.O=C(O)C(F)(F)F
Percent Effect (30.3 µM, […]): -31.37%

CC(C)c1cc(=O)[nH]c(-n2nc(C3CC3)cc2N)n1
Percent Effect (30 µM, 30.03 µM): 99.41%

Cc1ccccc1SC1CCN(C(=O)C2CNC(=O)N2)CC1 (centres undefined)
Percent Effect (30.3 µM, […]): -1.493%

Cn1cc(N2CC3(COCCN(Cc4nccs4)C3)OCC2=O)cn1.O=C(O)C(F)(F)F (centres undefined)
Percent Effect (30 µM, 30.03 µM): 27.05%

Cc1ccc2nc(-c3nc4c([nH]3)CC(C)(C)CNC4=O)cn2c1
Percent Effect (30 µM, 30.03 µM): 106.8%

CCc1noc(CS(=O)(=O)c2cccc(OC)c2)n1
Percent Effect (30.3 µM, […]): -11.01%

O=C(c1cnc(-c2ccco2)s1)N1CCCCC1Cn1cccn1 (centres undefined)
Percent Effect (30.3 µM, […]): -0.6425%
